From PubChem
MsrA inh: bovine MsrA enzyme inhibitors, primary screen, biochemical, absorbance, HTS; Methionine sulfoxide reductase A (Bos taurus); purified bovine MsrA, absorbance read-out; inhibition, % at 15.5 µM; 360,000 compounds, 0.75% hits;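 further: 0% = vehicle wells with enzyme and 100% = reference inhibitor wells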
rCAG RNA binder: binders of r(CAG) RNA repeats, primary screen, biochemical, fluorescence; r(CAG) RNA repeat, TO-PRO-1 dye displacement fluorescence; inhibition, % at 3 µM; 370,000 compounds, 1.3% hits;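 active means inhibition above the plate cutoff, the mean of all test compounds on that plate plus 3 SD, cut at about 35% in these data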;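 further: 0% = DMSO alone and 100% = 100 µM mitoxantrone as full dye displacement; higher means more dye released from RNA so lower well fluorescence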
sPLA2-III inh: human group III sPLA2 inhibitors, primary screen, biochemical, QFRET, BODIPY PC-A2 liposome substrate. 370,000 compounds, 0.56% hits. QFRET BODIPY PC-A2 liposome hydrolysis, fluorescence. inhibition, % at 12.2 µM;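 active means inhibition above mean plus 3 SD of compounds lying within the high and low control bounds, cut at about 19% in these data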;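 further: 0% = median of test compound wells and 100% = no enzyme DMSO wells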
Target sequence (Q9NZ20 whole entry, looked up): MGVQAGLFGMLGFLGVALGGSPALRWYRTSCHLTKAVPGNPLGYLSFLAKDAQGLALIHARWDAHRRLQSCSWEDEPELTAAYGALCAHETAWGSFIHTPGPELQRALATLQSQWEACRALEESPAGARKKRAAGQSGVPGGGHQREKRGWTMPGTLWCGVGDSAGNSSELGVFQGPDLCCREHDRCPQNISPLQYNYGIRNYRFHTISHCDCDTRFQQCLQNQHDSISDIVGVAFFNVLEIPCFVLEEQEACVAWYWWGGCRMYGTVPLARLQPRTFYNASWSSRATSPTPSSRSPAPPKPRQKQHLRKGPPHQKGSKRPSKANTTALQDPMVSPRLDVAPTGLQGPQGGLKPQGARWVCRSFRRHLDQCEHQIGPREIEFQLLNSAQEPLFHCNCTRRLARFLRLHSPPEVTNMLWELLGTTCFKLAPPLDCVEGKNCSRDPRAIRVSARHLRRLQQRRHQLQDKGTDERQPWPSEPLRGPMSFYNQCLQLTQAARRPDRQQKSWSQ
bovine MsrA act: bovine MsrA enzyme activators, primary screen, biochemical, absorbance, HTS. Methionine sulfoxide reductase A (Bos taurus). purified bovine MsrA, absorbance read-out. activation, % at 10.6 µM. 360,000 compounds, 0.3% hits. AID 602163, 2012; in the data active means activation above about 7.5%;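 further: 0% = vehicle and 100% = reference activator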
PG9 Ab binder: binders of HIV-1 gp120 antibody PG9, primary screen, biochemical, TR-FRET; TR-FRET gp120-PG9 antibody binding; inhibition, % at 6.7 µM; 360,000 compounds, 0.43% hits; AID 624416, 2012; in the data active means inhibition above about 8.5%
MsrA inh confirm: bovine MsrA inhibitors, retest, confirmation, biochemical, absorbance, HTS | shares compounds with MsrA inh | purified bovine MsrA, absorbance read-out | inhibition, % at 15.5 µM | 2,300 compounds, 41% hits | AID 651822, 2012;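 further: coupled to thioredoxin reductase with NADPH and selenocystamine and DMSO as substrate; 0% = vehicle only and 100% = full effect of reference inhibitor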
Numbers without * were called inactive; . = no result shown. Only some compounds are listed: those with a hit (about 3.2% of all), similar ones and a draw of the others. Unless noted, no stated cut-off is given here; in the data, active means inhibition above about 4.5%; inactive means the rest.

SMILES | MsrA inh | rCAG RNA binder | sPLA2-III inh | bovine MsrA act | PG9 Ab binder | MsrA inh confirm
CCOC(=O)c1cc(C(=O)OCC)c(=O)[nH]c1N1CCCCC1 | 7.5* | -3 | 4 | -5 | 5 | 3
CCCCNC(=O)OC1CCC12CCC(c1ccccc1)CC2 (centres undefined) | . | 0 | 1 | . | . | .
OC(c1ccccc1)(c1ccccc1)C1CCN(CCCOc2ccc(OC(F)(F)F)cc2)CC1 | . | -3 | -19 | . | . | .
Cc1c(OCc2ccc(C(=O)O)o2)ccc2c3c(c(=O)oc12)CCC3 | 4.8* | 13 | -9 | -3 | 0 | 0
O=C(CCS(=O)(=O)c1ccccc1Cl)NC1CCCCCC1 | 2 | -2 | 8 | 7 | 1 | .
COc1ccccc1NC(=O)CSc1nnc(-c2ccc(C)cc2)o1 | -1 | 0 | -2 | -2 | -1 | .
O=C(Nc1nc2ccccc2s1)c1ccc(N2CCCCC2)c([N+](=O)[O-])c1 | 4.7* | 24 | -4 | -1 | -1 | 2
CCCC[n+]1ccc(-c2nc3ccc([N+](=O)[O-])cc3[nH]2)cc1 | 4.8* | 2 | -1 | 0 | -1 | 4
COc1ccc(O)c(/C=N/Nc2nc3ccccc3[nH]2)c1 | 5.8* | 6 | 10 | -2 | -14 | 4
O=C(Nc1nc2cc3c(cc2s1)OCCO3)c1ccco1 | 4.7* | 2 | 0 | -11 | 0 | 4.7*
O=C(N/N=C/c1ccc(Br)s1)c1ccccn1 | 6.0* | -2 | -2 | -2 | -3 | 7.0*
COc1ccc(-c2cc(C(F)F)n3ncc(C(=O)n4ccnc4C)c3n2)cc1 | 4.7* | 2 | 25* | -10 | 1 | 11*
CCN(CC)S(=O)(=O)c1nnc(NC(=O)c2ccco2)s1 | 6.6* | 7 | -3 | -3 | 1 | 3
CCN1C(=O)[C@@H]2[C@@H](c3ccc(-c4ccc(C(C)=O)cc4)c(OC)c3)N3CCCC[C@@]3(C(=O)OC)[C@@H]2C1=O | 0 | 1 | -5 | 2 | -2 | .
CC1=C(C(=O)OCc2ccccc2)C(c2ccccc2Cl)NC(=O)N1CCCC(=O)O (centres undefined) | -1 | 15 | 2 | 1 | -1 | .
C[C@H](CO)N1C[C@H](C)[C@@H](CN(C)S(=O)(=O)c2ccc(F)cc2)Oc2c(NS(=O)(=O)c3ccc(F)cc3)cccc2C1=O | 1 | 14 | -14 | -3 | -1 | .
O=[N+]([O-])c1ccc(O)c(C=NNc2ccc(S(=O)(=O)O)cc2)c1 | 5.3* | 5 | 0 | -5 | -14 | 6.2*
O=C(c1ccccc1)N1CCC(Oc2cccnc2)CC1 | . | 3 | 1 | . | . | .
CC1C(=O)NN=C1C(=O)N/N=C\C(Br)=C\c1ccccc1 (centres undefined) | 5.7* | 5 | -9 | -6 | -3 | 4
CC(=O)c1ccc(N2CCN(C(=O)CCCc3nc4ccccc4s3)CC2)cc1 | 5.7* | -9 | -4 | -10 | 1 | 3
Cc1ccsc1/C=N/Nc1nc2ccccc2[nH]1 | 4.8* | 6 | 9 | -6 | -19 | 3
COC(CNC(=O)[C@H](Cc1c[nH]c2ccccc12)NC1(C(=O)NC(c2ccccc2)c2ccccc2)CCCCC1)OC | . | . | -83 | . | . | .
O=C(NCCc1ccccc1)OCc1cn(Cc2ccccc2C(F)(F)F)nn1 | . | -2 | -4 | . | . | .
COC(=O)[C@H](C(C)C)N(CCc1cn(CC2CCCCC2)nn1)S(=O)(=O)c1ccccc1Br | . | 6 | -1 | . | . | .
C#CCNC(=O)C[C@@H]1C(=O)N(Cc2ccc(OC)cc2)/C2=C/CCCCC[C@@]21C(=O)OCC | . | 2 | 5 | . | . | .
SMILES | MsrA inh | rCAG RNA binder | sPLA2-III inh | bovine MsrA act | PG9 Ab binder | MsrA inh confirm
CC[C@H](CCCc1ccc(OC)cc1)CCC(=O)N(c1ccccc1)c1ccccc1 | . | 7 | -6 | . | . | .
COc1cc(/C=N/Nc2nc3ccccc3[nH]2)cc(OC)c1O | 5.1* | 1 | 5 | -7 | -17 | 4.7*
COc1ccc2c(c1)CCCN2C(=O)C1CCCN(S(=O)(=O)c2ccc(C(C)(C)C)cc2)C1 (centres undefined) | . | 8 | -3 | . | . | .
COCCNC(=O)/C(C#N)=C/c1ccc(SC)cc1 | 4.7* | -4 | 7 | -3 | 0 | 4
Cc1c(/C=N/Nc2ccc(F)cc2)c(O)n(C)c(=O)c1C#N | 6.4* | 6 | -3 | -15 | -1 | 6.7*
O=C(Cn1nnc(-c2ccccc2F)n1)Nc1ccc(Cl)c(Cl)c1 | . | 5 | -1 | . | . | .
Cc1ccc(C2=Nc3ccccc3N=C(c3ccco3)C2)c(O)c1 | 1 | 4 | 4 | 0 | -3 | .
Oc1ccc(/C=N/Nc2cc(N3CCOCC3)nc(N3CCOCC3)n2)cc1O | 4.7* | 12 | -17 | -5 | -6 | 4
COc1cccc(/C=N/Nc2ncnc(Cl)c2N)c1O | 5.7* | 9 | 11 | -7 | -8 | 5.2*
CCSc1nnc(NC(=O)c2ccco2)s1 | 2 | 0 | 0 | -9 | -4 | .
CCCCCCCCN1C(=O)[C@@H](CC(=O)NCC2CCCCC2)C[C@@]2(C(=O)OC)C1=C[C@H](COCc1ccccc1)O[C@@H]2C | . | 11 | -4 | . | . | .
COc1ccc(C(=O)N(CN2CCCC2=O)c2nccs2)cc1OC | 7.5* | 0 | 11 | -15 | 2 | 5.1*
COc1ccc(/C=N\NC(=O)CN2CCN(Cc3ccccc3)CC2)cc1OCc1ccccc1 | . | 2 | -15 | . | . | .
CC(C)(C)c1ccc(-c2cn(C[C@H](Cc3ccccc3)n3c(=O)c4ccccc4n3Cc3ccco3)nn2)cc1 | . | 12 | 7 | . | . | .
COc1ccc(S(=O)(=O)Nc2ccccc2C(=O)NCc2ccco2)cc1 | -2 | 12 | -7 | -2 | -1 | .
NC(=O)c1c(NC(=O)c2cccc(N3C(=O)CCC3=O)c2)sc2c1CCCCC2 | 0 | -2 | 3 | -3 | -2 | .
CCC(=O)OCCNc1cc(Sc2nc3ccccc3[nH]2)c2nonc2c1[N+](=O)[O-] | 5.0* | 12 | -6 | -17 | 0 | 2
C=CCN1[C@H](C#N)[C@@H](c2ccc(C#Cc3cccc(OC)c3)cc2)[C@H]1CO | . | 10 | -2 | . | . | .
COC(=O)c1sccc1NC(=O)c1ccc(Br)o1 | 5.7* | 3 | -1 | 2 | 1 | 3
CCOC(=O)C1=C(c2ccccc2)N=c2s/c(=C\c3cc(OC)c(OC)c(OC)c3)c(=O)n2C1c1cccs1 (centres undefined) | 0 | 5 | -4 | -11 | 2 | .
Cc1noc(/C=C/c2cccnc2)c1[N+](=O)[O-] | 5.3* | -2 | 2 | -10 | -4 | 3
CC(C)N(CCNS(=O)(=O)c1ccc(Cl)cc1)C(C)C | 0 | -1 | 0 | -2 | 2 | .
c1ccc2c(c1)CCCN2c1nc2ccccc2n2cnnc12 | 12* | 4 | -1 | -12 | 0 | 12*
CC1=N/C(=C\c2ccc3c(c2)OCO3)C(=O)N1c1ccc(C(=O)O)cc1 | 5.6* | 1 | 5 | -1 | -3 | 2
